In PubChem BioAssay:
Active and inactive are the calls of the source.

Columns and labels:
Albumin (Bos taurus) = Albumin (Bos taurus) (UniProt P02769); test: compounds binding labelled BSA control protein – biochemical, small-molecule microarray, Alexa647 label, 635/667 nm fluorescence, artefact control for SMM control protein annotation, profiling panel (AID 1118); settings: BSA-A647 binding, fluorescence 635 nm, higher = more signal;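 note: score merges 667 nm emission intensity and signal-to-noise per printed compound spot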
[1] = probe aXIP binding to arrayed compounds – biochemical, NeuroSMM set, 635/667 nm fluorescence, primary screen (AID 1119); settings: small-molecule microarray, higher = more signal, called active from +8 up or from −8 down;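 note: probe is the protein aXip251-270 applied at 1 µg/mL to compound-printed slides; binding of probe to printed compounds measured as 667 nm fluorescence plus signal to noise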
[2] = probe aNOTCH3 binding on compound microarray – biochemical, small-molecule microarray, 635/667 nm fluorescence, primary screen (AID 1120); settings: higher = more signal;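 note: probe is a biotin-tagged antibody raised against NOTCH3 rather than NOTCH3 protein; score merges spot fluorescence near 667 nm with spot signal to noise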
[3] = probe aNOTCH2 binding on compound microarray – biochemical, small-molecule microarray, 635/667 nm fluorescence, primary screen (AID 1121); settings: higher = more signal;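 note: score merges feature fluorescence read at 667 nm with its signal to noise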
[4] = biological target: Carbonic anhydrase 2 (Homo sapiens) (UniProt P00918); test: compounds binding carbonic anhydrase 2 – biochemical, small-molecule microarray, Alexa647-labelled CAII, profiling panel (AID 1122); settings: CAII-A647 binding fluorescence, higher = more signal
[5] = COS7 lysate on small-molecule microarray, probe aHis, 635 nm (AID 1123); settings: COS7 cell lysate, fluorescence, higher = more signal;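 note: z-score combines 667nm fluorescence intensity with signal-to-noise per printed compound spot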
[6] = probe aLAP1 signal on lysate-treated microarray – cell lysate, small-molecule microarray, COS7 lysate, primary screen (AID 1124); settings: probe aLAP1, fluorescence, higher = more signal;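 note: lysate comes from COS7 cells expressing LAP1 and is applied at 0.3 µg/mL; score merges spot fluorescence near 667 nm with signal-to-noise over triplicate slides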
Sam68 (KHDRBS1) = test: compounds binding KHDRBS1 protein – biochemical, small-molecule microarray, 635 nm fluorescence, primary screen (AID 1125); settings: higher = more signal;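 note: score merges 667 nm channel intensity with signal to noise over triplicate slides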
[7] = system: Chordin-like protein 2 (CHRDL2); test: compounds binding chordin-like 2 – biochemical, small-molecule microarray, 635 nm fluorescence, primary screen (AID 1126); settings: fluorescence 635 nm, higher = more signal;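 note: printed compound slides probed with Chrdl2 protein at 4 µg/mL for 1 h at 4 C; score merges 667 nm emission intensity with signal to noise over three replicate slides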
[8] = biological target: Concanavalin-A (Canavalia ensiformis) (UniProt P02866); test: compounds binding concanavalin A lectin – biochemical, small-molecule microarray, Alexa647 label, 635 nm, artefact control for SMM control protein annotation, primary screen (AID 1127); settings: ConA-A647 binding fluorescence, higher = more signal;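 note: z combines 667 nm emission intensity with signal-to-noise across three replicate slides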
[9] = compounds binding Alexa647 anti-His antibody – biochemical, small-molecule microarray, 635 nm fluorescence, artefact control for SMM control protein annotation, primary screen (AID 1128); settings: higher = more signal;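 note: score merges feature fluorescence with signal-to-noise for each printed compound spot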
[10] = system: Human papillomavirus type 1a E7 protein (residues 1-88); test: HPV1a E7 small-molecule binders, primary screen, biochemical, small-molecule microarray, residues 1-88, 635 nm (AID 1129); settings: small-molecule microarray binding, fluorescence 635 nm; higher = more signal
[11] = biological target: Focal adhesion kinase 1 (Homo sapiens) (UniProt Q05397); test: PTK2 protein binding on printed compound slides – biochemical, small-molecule microarray, 635/667 nm fluorescence, BSA, DTT, primary screen (AID 1130); settings: 635 nm fluorescence, higher = more signal;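 note: composite of spot emission at 667 nm and signal to noise over triplicate slides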
[12] = system: Fibrinogen (Alexa647-labelled); test: Alexa647-fibrinogen binding to printed small molecules – biochemical, small-molecule microarray, 635/667 nm fluorescence, artefact control for SMM control-protein annotation, profiling panel (AID 1131); settings: fibrinogen-A647 binding fluorescence, higher = more signal;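 note: z-score merges 667 nm fluorescence with per-spot signal-to-noise over triplicate slides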
[13] = biological target: Follistatin (Homo sapiens) (UniProt P19883); test: FST protein binding to printed compounds – biochemical, small-molecule microarray, 635/667 nm fluorescence, primary screen (AID 1132); settings: 635 nm fluorescence, higher = more signal
[14] = biological target: Fibroblast growth factor 2 (Homo sapiens) (UniProt P09038); test: basic fibroblast growth factor binding to printed compounds – biochemical, small-molecule microarray, 635/667 nm fluorescence, primary screen (AID 1133); settings: FGF2, fluorescence 635/667, higher = more signal
[15] = JC-1 mitochondrial potential readout, lung cancer cells – cell-based, A549, JC-1 fluorescence, basal, 24 h, 100 nL, profiling panel (AID 1138); settings: higher = more signal;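 note: A549 lung adenocarcinoma cells under basal conditions with no added stimulus; test concentration not given here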
Lefty1 = Lefty1 protein binding to printed compounds – biochemical, small-molecule microarray, 635/667 nm fluorescence, primary screen (AID 1139); settings: fluorescence 635/667, higher = more signal
[16] = system: wheat germ agglutinin (Triticum aestivum), Alexa647-labelled; test: Alexa647-WGA lectin binding to printed small molecules – biochemical, small-molecule microarray, 635/667 nm fluorescence, artefact control for SMM control-protein annotation, profiling panel (AID 1140); settings: WGA-A647 binding, 635 nm fluorescence, higher = more signal;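 note: score merges 667 nm feature emission with signal to noise over triplicate slides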
[17] = biological target: Luciferin 4-monooxygenase (Photinus pyralis) (UniProt P08659); test: inhibition of purified Photinus pyralis luciferase – biochemical, luminescence, purified enzyme, 2006 set, primary screen (AID 1141); settings: purified firefly luciferase, SteadyGlo luminescence, 30 min; higher = more signal, called active from +8 up or from −8 down;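 note: cell-free assay with purified firefly luciferase at 100 ng per well in PBS; test concentration not given here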
Sequence of Luciferin 4-monooxygenase (Photinus pyralis) (P08659 whole entry, looked up): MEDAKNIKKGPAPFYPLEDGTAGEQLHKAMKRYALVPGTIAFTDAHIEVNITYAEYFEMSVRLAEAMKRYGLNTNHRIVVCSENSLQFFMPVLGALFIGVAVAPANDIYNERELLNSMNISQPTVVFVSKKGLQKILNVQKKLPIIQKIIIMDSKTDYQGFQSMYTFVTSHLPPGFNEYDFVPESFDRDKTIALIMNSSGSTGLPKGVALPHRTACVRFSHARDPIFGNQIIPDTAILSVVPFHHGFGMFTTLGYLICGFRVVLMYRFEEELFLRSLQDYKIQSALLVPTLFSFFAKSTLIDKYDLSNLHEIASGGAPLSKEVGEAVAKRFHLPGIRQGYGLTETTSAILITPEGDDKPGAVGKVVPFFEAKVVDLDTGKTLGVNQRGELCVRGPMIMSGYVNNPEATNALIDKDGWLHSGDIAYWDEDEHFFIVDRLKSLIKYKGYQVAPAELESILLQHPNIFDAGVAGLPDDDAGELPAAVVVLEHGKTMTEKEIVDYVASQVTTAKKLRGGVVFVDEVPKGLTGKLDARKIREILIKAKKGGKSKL

Sequence of Fibroblast growth factor 2 (Homo sapiens) (P09038 whole entry, looked up): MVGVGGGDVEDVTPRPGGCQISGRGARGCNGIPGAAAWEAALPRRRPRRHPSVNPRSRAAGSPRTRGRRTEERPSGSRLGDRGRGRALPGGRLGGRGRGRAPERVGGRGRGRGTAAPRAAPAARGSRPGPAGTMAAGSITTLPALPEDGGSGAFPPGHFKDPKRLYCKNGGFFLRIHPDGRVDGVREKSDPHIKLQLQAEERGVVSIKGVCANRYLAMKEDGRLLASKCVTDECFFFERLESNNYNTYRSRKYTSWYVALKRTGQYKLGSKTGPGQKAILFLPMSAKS
Sequence of Follistatin (Homo sapiens) (P19883 whole entry, looked up): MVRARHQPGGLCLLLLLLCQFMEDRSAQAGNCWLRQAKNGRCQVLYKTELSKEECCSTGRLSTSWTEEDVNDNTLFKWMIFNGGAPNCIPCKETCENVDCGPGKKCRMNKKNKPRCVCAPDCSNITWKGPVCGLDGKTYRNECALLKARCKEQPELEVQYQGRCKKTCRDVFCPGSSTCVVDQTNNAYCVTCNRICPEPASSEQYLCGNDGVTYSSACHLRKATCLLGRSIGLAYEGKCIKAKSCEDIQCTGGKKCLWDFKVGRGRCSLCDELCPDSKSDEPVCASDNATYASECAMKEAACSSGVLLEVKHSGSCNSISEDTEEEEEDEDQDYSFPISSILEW
Sequence of Focal adhesion kinase 1 (Homo sapiens) (Q05397 whole entry, looked up): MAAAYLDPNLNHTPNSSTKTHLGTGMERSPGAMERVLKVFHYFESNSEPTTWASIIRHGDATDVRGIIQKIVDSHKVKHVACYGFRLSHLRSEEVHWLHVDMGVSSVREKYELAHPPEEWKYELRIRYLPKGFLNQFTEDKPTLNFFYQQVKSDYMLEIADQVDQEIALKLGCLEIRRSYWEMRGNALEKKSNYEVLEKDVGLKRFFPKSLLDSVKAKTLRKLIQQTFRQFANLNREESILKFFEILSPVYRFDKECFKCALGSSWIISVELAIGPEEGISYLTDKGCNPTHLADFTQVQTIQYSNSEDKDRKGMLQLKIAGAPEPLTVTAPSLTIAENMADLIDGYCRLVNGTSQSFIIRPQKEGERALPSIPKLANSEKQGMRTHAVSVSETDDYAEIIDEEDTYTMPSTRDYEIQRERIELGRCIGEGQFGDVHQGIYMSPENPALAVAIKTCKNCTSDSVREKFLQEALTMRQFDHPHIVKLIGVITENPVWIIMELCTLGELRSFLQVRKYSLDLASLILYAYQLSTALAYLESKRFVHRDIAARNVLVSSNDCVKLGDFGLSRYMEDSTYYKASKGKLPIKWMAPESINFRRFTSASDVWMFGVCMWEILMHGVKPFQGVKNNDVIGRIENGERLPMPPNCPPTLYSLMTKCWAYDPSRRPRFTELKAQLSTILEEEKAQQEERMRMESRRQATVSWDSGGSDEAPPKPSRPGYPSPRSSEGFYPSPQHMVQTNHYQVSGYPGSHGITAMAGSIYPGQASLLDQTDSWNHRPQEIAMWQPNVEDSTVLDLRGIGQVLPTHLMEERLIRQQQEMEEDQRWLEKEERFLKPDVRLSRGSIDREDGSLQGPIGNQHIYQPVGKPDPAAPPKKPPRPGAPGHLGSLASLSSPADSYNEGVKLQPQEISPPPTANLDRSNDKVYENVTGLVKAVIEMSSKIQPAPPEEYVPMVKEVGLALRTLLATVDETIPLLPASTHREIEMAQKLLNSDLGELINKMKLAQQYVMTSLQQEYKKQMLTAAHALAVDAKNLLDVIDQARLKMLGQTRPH
Sequence of Concanavalin-A (Canavalia ensiformis) (P02866 whole entry, looked up): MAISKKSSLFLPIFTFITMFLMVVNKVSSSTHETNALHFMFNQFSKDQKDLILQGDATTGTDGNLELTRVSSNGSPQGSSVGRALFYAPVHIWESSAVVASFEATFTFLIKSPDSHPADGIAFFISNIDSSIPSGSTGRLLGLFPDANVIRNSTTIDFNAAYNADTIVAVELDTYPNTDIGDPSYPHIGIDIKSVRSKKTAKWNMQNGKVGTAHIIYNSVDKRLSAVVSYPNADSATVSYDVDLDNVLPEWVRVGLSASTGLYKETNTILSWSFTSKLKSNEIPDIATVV
Sequence of Albumin (Bos taurus) (P02769 whole entry, looked up): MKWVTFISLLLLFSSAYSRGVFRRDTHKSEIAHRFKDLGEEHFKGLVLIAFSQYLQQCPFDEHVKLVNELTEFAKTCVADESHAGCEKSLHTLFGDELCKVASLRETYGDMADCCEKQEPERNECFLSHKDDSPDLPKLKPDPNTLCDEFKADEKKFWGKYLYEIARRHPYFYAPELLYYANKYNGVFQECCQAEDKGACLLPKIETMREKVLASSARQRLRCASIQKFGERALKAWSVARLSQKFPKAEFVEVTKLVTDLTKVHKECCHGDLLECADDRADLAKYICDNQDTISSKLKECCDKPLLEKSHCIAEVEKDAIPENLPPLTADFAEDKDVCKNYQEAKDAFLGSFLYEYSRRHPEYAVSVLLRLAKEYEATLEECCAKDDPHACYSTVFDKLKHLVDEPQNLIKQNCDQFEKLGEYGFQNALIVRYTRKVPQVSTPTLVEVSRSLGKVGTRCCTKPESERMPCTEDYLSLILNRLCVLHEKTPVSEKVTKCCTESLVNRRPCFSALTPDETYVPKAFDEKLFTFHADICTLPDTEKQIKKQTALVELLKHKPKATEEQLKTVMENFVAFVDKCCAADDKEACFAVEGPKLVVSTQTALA

Row | Structure (SMILES) | composite z-score (Albumin (Bos taurus)) | composite Z-score [1] | composite z-score [2] | composite z-score [3] | composite z-score [4] | composite z-score [5] | composite z-score [6] | composite z-score (Sam68 (KHDRBS1)) | composite z-score [7] | composite z-score [8] | composite z-score [9] | composite z-score [10] | composite z-score [11] | composite z-score [12] | composite z-score [13] | composite z-score [14] | z-score [15] | composite z-score (Lefty1) | composite z-score [16] | z-score [17]
1 | CC(C)[C@@H](OCc1ccccc1)[C@H](C)CON=C1[C@H]2CCn3c(=O)n(-c4ccccc4)c(=O)n3[C@H]2[C@H](O)[C@@H]2O[C@H]12 | 0.667 | 0.382 (inactive) | -0.0072 | -0.0527 | -0.0291 | 0.476 | -0.219 | 0.593 | 0.427 | -0.0949 | 2.57 | 0.246 | 0.0884 | -0.0016 | 0.759 | 0.324 | -0.139 | 0.689 | 0.192 | 0.0981 (inactive)
2 | COC(=O)CC=C[C@@H](C)[C@@H](C=NOC[C@@H](O)COCc1ccco1)OC | -0.15 | -2 (inactive) | -0.262 | -0.14 | -0.134 | -0.452 | 0.0649 | -0.684 | 1.36 | -0.619 | 1.46 | -0.464 | -0.354 | -1.2 | 1.15 | 0.509 | 0.662 | 1.02 | -0.83 | -1.3 (inactive)
3 | CCN1C(=O)[C@H]2[C@H]3[C@H](O)[C@H](O)CC(=NO[C@@H]4O[C@H](COC(C)=O)[C@@H](OC(C)=O)[C@H](OC(C)=O)[C@H]4OC(C)=O)[C@@H]3CC[C@H]2C1=O | 0.646 | 0.581 (inactive) | 0.0479 | -0.044 | -0.0179 | 0.415 | 0.781 | 1.22 | 0.58 | -0.441 | -0.36 | 0.839 | 0.211 | 0.744 | 0.898 | 0.747 | -0.282 | 1.6 | 0.696 | 1.15 (inactive)
4 | CCOC(=O)CCN1C(=O)[C@H]2[C@H]3[C@H](O)[C@H](O)CC(=NOCC(C)C)[C@@H]3CC[C@H]2C1=O | -0.0235 | 0.544 (inactive) | -0.0693 | -0.186 | -0.52 | -0.934 | -0.412 | -0.0659 | 1.45 | -1.16 | -0.957 | -0.263 | -0.286 | -0.586 | 0.91 | 1.14 | -0.478 | 0.929 | 0.0456 | 0.826 (inactive)
5 | CCOC(=O)[C@H](CC(C)C)NC(=O)CCC1CC(OC(=O)NCc2ccc3c(c2)OCO3)CC2(CCCC(COC(=O)NCc3ccccc3)O2)O1 (stereo not given in full) | 0.646 | 1.09 (inactive) | -0.226 | -0.146 | 0.198 | 1.25 | -0.118 | 1.19 | 0.161 | 1.01 | 0.333 | 0.946 | 0.0786 | 0.926 | 0.659 | 0.495 | -0.0369 | 1.03 | 0.786 | 0.976 (inactive)
6 | O=C1[C@H]2[C@H]3[C@H](O)[C@H](O)CC(=NOC[C@@H](O)COCc4ccco4)[C@@H]3CC[C@H]2C(=O)N1c1cccc(Oc2ccccc2)c1 | -0.407 | -0.352 (inactive) | -0.147 | -0.22 | -0.0803 | -0.704 | -0.0713 | -1.43 | 0.381 | 0.391 | -1.01 | -0.964 | -0.535 | -0.535 | 0.942 | 0.285 | -0.268 | 0.0743 | 0.196 | 0.921 (inactive)
7 | CC(C)=CCCC(C)=CCON=C1C[C@@H](O)[C@@H](O)[C@@H]2[C@@H]3C(=O)N([C@@H](C)c4ccccc4)C(=O)[C@@H]3CC[C@@H]12 | 0.0686 | -0.283 (inactive) | -0.0311 | -0.0194 | 0.043 | 0.157 | 0.0404 | 0.121 | 1.04 | 0.6 | 0.509 | 0.499 | 0.276 | 0.297 | 0.462 | 0.58 | -0.569 | 0.6 | 0.0833 | 0.391 (inactive)
8 | C[C@@H]1CC[C@H]2C(=O)N3[C@@H](CC[C@@H](C)[C@@H]3c3ccc(Br)cc3)C(=O)N2[C@H]1c1ccc(Br)cc1 | 0.213 | -0.119 (inactive) | 0.0462 | 0.224 | -0.161 | 0.246 | -0.0873 | 0.31 | 0.391 | 0.344 | 0.0399 | -0.0695 | -0.104 | 0.122 | 0.301 | 0.13 | 1.48 | 0.52 | -0.0219 | -0.199 (inactive)
9 | Cc1cc2c(nc1C)CCCCN2CC(O)CN1CCCc2nc(-c3ccc(Br)cc3)ccc21 (stereo not given) | 0.466 | -0.211 (inactive) | 0.298 | 0.0067 | 0.493 | 0.417 | 0.293 | 0.754 | 0.613 | 0.783 | 0.819 | 0.582 | 0.171 | -0.564 | 1.06 | 0.709 | 1.59 | 0.998 | 0.765 | -0.802 (inactive)
10 | CO[C@@H]1COC(=O)[C@@H]2CCCN2C(=O)[C@@H](C)COC(=O)CCC[C@H]1C | 0.379 | 0.305 (inactive) | 0.109 | -0.16 | -0.126 | 0.0072 | 0.557 | 1.27 | 0.438 | -0.0031 | 0.176 | 0.0997 | 0.154 | 0.482 | 0.529 | 0.264 | -0.601 | 0.486 | 0.2 | 0.173 (inactive)
11 | CC(C)=CCCC(C)=CCON=C1C[C@@H](O)[C@@H](O)[C@@H]2[C@@H]3C(=O)N(Cc4ccc5c(c4)OCO5)C(=O)[C@@H]3CC[C@@H]12 | 0.653 | 0.74 (inactive) | 0.0827 | -0.0811 | 0.495 | 1.29 | 0.237 | 1.31 | 1.19 | 0.959 | 1.05 | 1.14 | 0.597 | 0.558 | 1.18 | 0.414 | -0.286 | 0.709 | 0.574 | 0.696 (inactive)
